Laboratory results as given in PubChem BioAssay (NCATS).
Inconclusive results are not listed. Unmarked numbers belong to inactive results. The source made the active and inactive calls. Calls come from the whole dose curve; as a rule, active = well fitted inhibition curve with a large enough effect; inconclusive = small, poorly fitted or top-dose-only effect; inactive = flat fitted curve, though single readings scatter.

Each compound was assayed on HaCat (assay: Cytotoxic Profiling of Annotated Libraries Using Quantitative High-Throughput Screening (AID 1296008; note: nearly all actives have a fitted effect of over 60% in size)). Settings: Five cell lines viability, CellTiter-Glo ATP luminescence, 48-72 h; max response: active compounds read low.
Procedure, shortened: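 Cells exposed to compounds for 48 or 72 hr at 37 degrees Celsius. Viability read as ATP-coupled luminescence with CellTiter-Glo after 10 min at room temperature.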
% is set by controls: 0 for no effect and ±100 for the full control effect; potency is the fitted concentration of half-maximal effect.

Compound | Potency | max response
O=C(Cc1cccc(OC(F)(F)F)c1)Nc1ccc(CCCCc2nnc(NC(=O)Cc3ccccn3)s2)nn1 | 23.4 µM (active) | –
C#CCCCn1cc(-c2cccc3c2N[C@H](C)CC(=O)N3)cn1 | – | 0.674%
COc1cc(N2CCC(N3CCN(C)CC3)CC2)ccc1Nc1ncc(Cl)c(Nc2ccccc2P(C)(C)=O)n1 | 1.84 µM (active) | –
COc1cc(O)cc(OC2OC(CO)C(O)C(O)C2O)c1 (stereo unspecified) | – | -5.91%
CC(C)C[C@@H]1NC(=O)[C@@H](Cc2ccccc2)NC(=O)C(CCCCCC(=O)C2CO2)NC(=O)[C@@H]2CCCCN2C1=O (stereo partly specified) | 3.17 µM (active) | –
COc1cc(N2CCC(O)CC2)ccc1Nc1nc(Nc2ccccc2S(=O)(=O)C(C)C)c2[nH]cnc2n1 | 18.4 µM (active) | –
